In the library only some 21% were active in any assay of this set; here they are far more common.
Shiga toxin inh: A qHTS for Small Molecule Inhibitors of Shiga Toxin; Vero cells, Shiga toxin protein synthesis inhibition reporter; inhibition, % at 38.7 µM; actives 9.2% (n = 290,000); in the data active means inhibition mostly above about 28%, no sharp cut-off; inactive means mostly below about 43%; further: 0% is about no effect
Pf growth 48h: Primary qHTS for delayed death inhibitors of the malarial parasite plastid, 48 hour incubation | P. falciparum luciferase growth in erythrocytes, 48 h | AID 504832, 2011 | actives 5.9% (n = 310,000) | Potency, µM (highest dose often 28.7 µM), inactives show at the top dose activity change, negative = inhibition, most hits filed as inhibitors; further: potency means the concentration at half of the fitted maximal effect; on the % scale 0 is the no-effect control and ±100 the full control effect
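Firefly luciferase activity from engineered P. falciparum reports growth; inhibitors lower the luminescent signal. Cultures contained 2% hematocrit erythrocytes at 0.1% final parasitemia.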
Pf growth 96h: Primary qHTS for delayed death inhibitors of the malarial parasite plastid, 96 hour incubation; P. falciparum luciferase reporter growth, 96 h; Potency, µM (highest dose often 28.7 µM), for the others: top-dose activity change, negative = inhibition, usual class: inhibitors; actives 6.9% (n = 320,000); AID 504834, 2011; further: potency means the concentration at half of the fitted maximal effect; on the % scale 0 is the no-effect control and ±100 the full control effect
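Two-generation exposure (96 h) targets delayed-death phenotype. Reporter parasites carrying integrated firefly luciferase, in red cells at 2% hematocrit and 0.05% parasitemia final, kept at 37 C, 5% CO2; luminescence loss indicates inhibition.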
CHX counter: Cycloheximide Counterscreen for Small Molecule Inhibitors of Shiga Toxin | cell reporter, cycloheximide protein synthesis inhibition counterscreen | max response, % | actives 12% (n = 300,000); in the data active means max response mostly above about 13%, no sharp cut-off; inactive means mostly below about 14%; further: read at 38.3 µM for the half of the compounds with a filed dose; 0% is about no effect
Active calls of the source: *; ? = inconclusive; / = no result given; ! = repeats disagree; [ ] = another dose, or the depositor's remark. Unless noted, the call rests on the fitted dose curve; in most records, active means well fitted inhibition curve with a large enough effect; inconclusive means small, poorly fitted or top-dose-only effect, or another doubt; inactive means no such curve, though single readings can be large or run the other way.

SMILES	Shiga toxin inh	Pf growth 48h	Pf growth 96h	CHX counter
CCCn1nc(NC(=O)c2cccs2)c2cc3cc(OC)ccc3nc21	29.4*	?	-21.1%	18.2*
COc1ccc(C(C[N+](=O)[O-])c2c(C)cc3ccccn23)cc1 (stereo not drawn)	-2.5	10.4µM*	11.7µM*	12.8
CC(Nc1nc2ccccc2n2cnnc12)c1ccccc1 (stereo not drawn)	35.3*	-24.2%	-18.8%	19.8*
Cc1ccc(C)c(N2CCN(S(=O)(=O)c3ccc4c(c3)CC(=O)N4C)CC2)c1	-5.9	8.28µM*	-0.4%	-1.9
CCOc1cccc(NC(=O)Cc2cccs2)c1	40.9*	36.0%	22.2%	12.7
CCOc1ccc(OCCCC(=O)N2CCN(S(=O)(=O)c3ccc(Cl)cc3)CC2)cc1	/	4.7%	7.1%	/
O=Nc1[nH]c(=O)c(/C=C(\O)c2ccccc2)nc1NO	61.6*	142.2%	144.7%	58.8*
CCOC(=O)N1CCN(C(=O)Cc2ccc(C)cc2)CC1	-1.4	32.8%	/	-1.1
CCC(C)Sc1ccc(-c2nc3cnccn3c2NC2CCCCC2)cc1 (stereo not drawn)	/	7.38µM*	7.38µM*	/
CCOc1ccc(NC(=O)c2sc3nc(C)nc(N4CCOCC4)c3c2C)cc1	2.3	-28.4%	-7.0%	-2.5
Cc1cc(C)c(O)c(-c2cc(C(=O)Nc3c(C)n(C)n(-c4ccccc4)c3=O)[nH]n2)c1	11.0	6.1%	-15.9%	-1.7
CC(C(=O)Nc1ccc2c(c1)OCCO2)N(C)Cc1c(F)cccc1Cl (stereo not drawn)	25.0	2.1%	22.2%	26.3
CCc1cccc(Nc2c3c(nc4ncnn24)CCC3)c1	-10.3	?	3.9%	4.8
Cc1ccc(-n2ncc3c2CCCC3NC(=O)CCN2CCCC2=O)cc1C (stereo not drawn)	2.7	-8.9%	?	-3.2
CCN(CC)CC(=O)Nc1sc(C)c(C)c1C(=O)c1ccc(C)cc1	3.6	?	11.2%	-1.3
COc1ccc(NC(=O)CNC(=O)Cn2cnc3sc(C)c(C)c3c2=O)cc1OC	-9.7	0.7%	10.4µM*	-11.3
C/C(CC(=O)Nc1cc(C)ccn1)=N\NC(=O)C(=O)Nc1cccc(C)c1	32.5	81.8%	1.47µM*	26.4*
CCC(=O)n1nc(-c2ccc(Cl)cc2)nc1SC	68.0*	138.3%	132.2%	31.7*
Cc1ccc(C=NCc2ccncc2)c(O)c1	20.5	/	5.6%	7.6
COc1c(S(=O)(=O)N2CCN(C)CC2)ccc(Cl)c1Cl	-9.6	?	-65.0%	1.8
COc1ccc(CN(C)C(=O)Cc2ccc(S(=O)(=O)N3CCOCC3)s2)cc1OC	/	-17.6%	-25.5%	/
Cc1ccc(N=Cc2c(O)c3ccccc3oc2=O)c(C)c1	17.1	16.7%	8.9%	29.9*
COc1ccccc1N(CC(=O)N1CCN(c2ccccc2)CC1)S(=O)(=O)c1ccc(C)cc1	-8.0	?	?	-1.7
CCCCCCCCCC[n+]1cccc2c3ccccc3ccc21	1.4	2.08µM*	?	-3.9
Cn1c(CCC(=O)Nc2cc(S(C)(=O)=O)ccc2Cl)nc2cc(S(=O)(=O)N3CCOCC3)ccc21	/	0.4%	-4.0%	/
SMILES	Shiga toxin inh	Pf growth 48h	Pf growth 96h	CHX counter
CC[C@@]1([C@@H]2O[C@@H]([C@H]3O[C@@](O)(CO)[C@H](C)C[C@@H]3C)C[C@@H]2C)CC[C@@H]([C@]2(C)CCC3(C[C@H](O)[C@@H](C)[C@@H]([C@@H](C)[C@@H](OC)[C@H](C)C(=O)O)O3)O2)O1 (stereo partly drawn)	10.5	/	/	-1.2
CCc1cc2ccc(OC)cc2nc1SCC(=O)N1CCN(C(=O)c2ccco2)CC1	-1.1	?	?	-1.8
O=S(=O)(c1ccccc1F)N1CCN(CCOc2ccccc2)CC1	/	-7.5%	?	/
CN(C)/C=C/C(=O)c1ccc(F)cc1F	29.5	5.8%	19.9%	12.7
O=C(COc1ccccc1Cl)NNC(=O)c1ccc2nc[nH]c2c1	/	?	23.8%	/
O=C(NC(=S)Nc1cccc2[nH]ncc12)c1ccccc1	58.4*	164.5%	381.1%	36.2*
CN1C(=O)N(c2nnc(C(C)(C)C)s2)C(=O)C1c1ccccc1 (stereo not drawn)	6.4	30.2%	30.2%	3.6
O=C(NNc1cccc(Cl)n1)Nc1ccc(F)cc1	-1.5	-13.9%[5.75 µM]	0.0%	-3.2
CCN(CC)S(=O)(=O)c1ccc(S(=O)(=O)N2CCCC(C(=O)NC3CC3)C2)cc1 (stereo not drawn)	29.8	23.0%	?	-6.0
O=C(N/N=C/c1ccc2c(c1)OCO2)c1cc(-c2ccccc2)nc2ccccc12	1.3	?	11.7µM*	-0.6
Cc1ccc(S(=O)(=O)NC(=O)Nc2ccc(C)cn2)cc1	26.8	14.2%	17.3%	3.2
CC(C)CCNC(=O)c1nnc(Cc2ccc(Cl)cc2)o1	36.5	/	8.28µM*	0.8
Clc1cccc(Nc2c3c(nc4ncnn24)CCC3)c1	-10.1	9.28µM*	-28.8%	-4.0
Cc1cccc2c1cnn2C(=O)CCC(=O)NCc1ccc(F)cc1	-2.5	6.0%	14.7µM*	-1.1

High-throughput results (PubChem)
